This experiment relates to Falciformispora senegalensis CBS197.79. As to the kind of experiment: growth relative to untreated control; higher = less inhibition, active = 20 or less. In outline:
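For each test, a hyphal fragment suspension of M. mycetomatis MM55 or F. senegalensis CBS197.79 was prepared in colourless RPMI 1640 with L-glutamine and MOPS at 68–72% transmission at 660 nm. Exposure to compound at 100 or 25 µM ran for 7 days at 37 °C in 96-well plates, followed by viability reading with MTS (2 h, 490 nm) or resazurin (600 nm). Growth corresponds to metabolic activity relative to the untreated growth control after correction of both with a blank of medium and dye.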

From the supplement of paper PMC11172423 come the findings set out here.

Structures are written as SMILES. A number with no mark means an inactive call.

With `OC1(CN2CCC(Oc3cccc(C(F)(F)F)c3)CC2)CCNC1` (configuration not stated), the growth (25 µM) was 98.5% and the growth (100 µM) is 19.1% (active).

For `Cc1nn(-c2cccc(Cl)c2)c2c1C(C(=O)c1ccc3c(c1)OCO3)CC(=O)N2` (configuration not stated), the growth runs as follows: (25 µM) 87.3%; (100 µM) 91.7%.

As for `CCCCCCO[C@@H](C)c1cccc(-c2csc(NC(=O)c3cc(Cl)c(/C=C(\C)C(=O)O)c(Cl)c3)n2)c1OC`, the growth by setting is: (25 µM) 80%; (100 µM) 105%.

Regarding `COc1ccc(Cl)cc1-c1nc(C(=O)NCCN2CCCCC2)c(C(C)C)s1`, the growth by setting is: (25 µM) 94.5%; (100 µM) 77.6%.

With `CC(C)n1ncc2c(C(=O)N3CCCc4ccccc43)cc(-c3ccccc3)nc21`, the growth was 82.5% (25 µM) and 89.8% (100 µM).

As for `Cn1cnc2c(F)c(Nc3ccc(Br)cc3Cl)c(C(=O)NOCCO)cc21`, the growth is, setting by setting: (25 µM) 96.9%; (100 µM) 103%.

On to `C=CCNc1nc(NCC=C)nc(N2CCN(C(c3ccc(F)cc3)c3ccc(F)cc3)CC2)n1`, for which the growth (25 µM) was 105% and the growth (100 µM) was 91.3%.

On to `NC(=O)N1CCC(CC(=O)N2CCC([C@H]3c4ncc(Br)cc4CCc4cc(Cl)cc(Br)c43)CC2)CC1`, for which the growth is 105% (25 µM) and 101% (100 µM).

Consider `O=C(Nc1ncccc1O)c1ccc(Cn2cccn2)cc1`, for which the growth runs as follows: (25 µM) 87.3%; (100 µM) 86.4%.

In the case of `CC(C)c1nc(CN(C)C(=O)N[C@H](C(=O)N[C@@H](Cc2ccccc2)C[C@H](O)[C@H](Cc2ccccc2)NC(=O)OCc2cncs2)C(C)C)cs1`, the growth by setting is: (25 µM) 101%; (100 µM) 104%.

Consider `CC(C)(C)Nc1ncc2nc(Nc3cccc(C(F)(F)F)c3)n(CC3CCNC3)c2n1` (configuration not stated), for which the growth (25 µM) was 94.5% and the growth (100 µM) was 91.5%.
